From the supplement of paper PMC10105736
Unmarked numbers belong to inactive results.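 The calls were made as follows: active = MAPPIT score above the 99th percentile of random reference set scores in the same batch; inactive = at or below it.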

Assays:
Experiment in all cases: MAPPIT interaction score (arbitrary units); higher = stronger binary interaction signal, active = hit call of the paper
[1] = target: CG14282; details: MAPPIT configuration: N-C; pair source set: RRS
[2] = target: CG14464; details: MAPPIT configuration: N-N; pair source set: RRS
[3] = target: CG14074; details: MAPPIT configuration: N-N; pair source set: screen_1
[4] = target: GstO3; details: MAPPIT configuration: N-N; pair source set: DPIM
[5] = target: CG1416; details: MAPPIT configuration: N-N; pair source set: DPIM
[6] = target: CG14190; details: pair source set: RRS
[7] = target: CG42512; details: pair source set: RRS
[8] = target: CG15126; details: MAPPIT configuration: N-N; pair source set: Curagen_high_conf
[9] = target: Slob; details: MAPPIT configuration: N-N; pair source set: Curagen_high_conf
[10] = target: CG14535; details: MAPPIT configuration: N-N; pair source set: screen_2
[11] = target: CG13965; details: MAPPIT configuration: N-C; pair source set: screen_4
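Also: HEK293T cells with Epo stimulation, STAT-responsive firefly luciferase reporter, fold induction versus unstimulated cells divided by the larger fold induction of two negative controls lacking either bait or prey.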

B1: Fkbp12 (protein)
chain: MGVQVVPIAPGDGSTYPKNGQKVTVHYTGTLDDGTKFDSSRDRNKPFKFTIGKGEVIRGWDEGVAQLSVGQRAKLICSPDYAYGSRGHPGVIPPNSTLTFDVELLKVE
B1 showed an MAPPIT interaction score [1] of -0.281.

B2: Cdk12 (protein)
chain: MHASSAAATALVEYSDVSSEDFSDQEAGDLDADAGKGAGNIKKPKPAPDNQFSKGRLDAKPDKEGYDNYRSRRAEDSSDPVAAGSRQTSSSEATNPREEPSQASNTSKDELWGREIYMSSDSIDTDELEAEMKRQKRKKQKKEKHKHKSKKKSKKRKKKRAKSYSSIDSMSDNDINALLDRRYTPPTAPSKSNERTVSAAPSSFTPHNLKESSSPATPPPVRRPNTNSNYYGESSLETANSALGSNLQVTVTNKQSISNRLRSPPPSSRSSGNGPRFGNSPRTPPPSHYSSSGGGGVGSGSVVRDSRSSRYVNSPHKEDVSAHHRSSHDHGYQGRYSGAGSSSHDTRKVKRLSPELDRYNHQPSTPPHKRRKFSDGREVGLGNFEHSRHHSGKYERYSRDRYSRRSSRSPSVQHSRSRQSPSGGLSSGSNAFRHGGSHKHKYGTTVSSTPSHTTRTSKRASGTGTSGDRYSRSPRTSSRYMESSPPSPVGASGSHHYHHRRSPRMRQRTRGDSRRRSPSSASSESSASRSRSPTSRDLKHKREEYIKKISETSLFAELVKDRHKRQKALKEIIERQEENSNSNSNGALTINDNSSSVDGNTPNAADGRSAPGSGTPAAASTTSNGLQALGSKPDLDLNNIPMPNKQNDSVVSNPASNADVPDSVAQLKQPLLVPPFSASKNNIKPKSLTSLPLPPGMNVLDLAGARSPSPGQKKESDEKNVTSSGSANKSVLNLPMPPVIPGSEELSGDDDVIDSPEDFDAPAVGTVHGHGGGPGTTRQRPVILNRRDSRNNVRDWGERCVDVFEMIAQIGEGTYGQVYKARDHHTNDMVALKKVRLEHEKEGFPITAVREIKILRQLNHRNIVNLHEIVTDKQDAVEFRKDKGSFYLVFEYMDHDLMGLLESGMVDFNEENNASIMKQLLDGLNYCHKKNFLHRDIKCSNILMNNRGKVKLADFGLARLYNADDRERPYTNKVITLWYRPPELLLGEERYGPSIDVWSCGCILGELFVKRPLFQANAEMAQLETISKICGSPVPAVWPNVIKLPLFHTLKQKKTHRRRLREDFEFMPAPALDLLDKMLDLDPDKRITAEDALRSPWLRKINPDEMPTPQLPTWQDCHELWSKKRRRQMREQQESLPPTVIASTKYQQHGATMVGDA
Work on B2 yielded an MAPPIT interaction score [2] of 0.381.

B3: PI31 (protein)
chain: MESGSTAKTGDFFYGWDLLYKTVKADVSKKSDLLIALVHFLLTKHYNFRCVGVGDDKTLPEEEGSELLPDSWNDDDTKYSLRYVHDKMLYLLLGHITEGSLLINLLDINTKKVSNICVEPETLVPEVKGGITTIMPSASEIVERYRRELLDPVFTGNSREVTTQTTNSPRPIGSDPDPLRIGEPRRGGSFIPSAFEPRPFGFPDVGRGDLDPLGRGGHGNLFSFPSRPNMGPGPVPRFDPFNPLNPNRPGQGGINPDHMRPPDWNPDYYM
Work on B3 yielded an MAPPIT interaction score [3] of -0.274 and an MAPPIT interaction score [4] of 0.447.

B4: M6 (protein)
chain: MSKVKNLLAKMLQRFGKNSSQADSQRYDSLEEIAQNQANERMLRATQVGLEEHLVICLETEAGSFYWHSQ
Work on B4 yielded an MAPPIT interaction score [5] of -0.155.

B5: tut (protein)
chain: MDFESKYCTSQVNGTITITTRKVLDENLKSLLDEGKGELFLSCIPRNHSCSPRWIVEVASELGEVYIMRYKIDFSGNSRGYAYLQYINVDLKESAMQYLPMRFRQLCMCLRVEPSTNNRELVLKNVESSLRPWQVYQEMLKIHPFTIVRVYEYQLDQFFYIFEYRNNDSAASAHQRVRNSIRKFGEHAHISWLTAENILSRASGSFCFQREVSQNRTRRVPPRQKGCFKF
With B5 the MAPPIT interaction score ([6]; MAPPIT configuration: N-C) was 0.351, the MAPPIT interaction score ([6]; MAPPIT configuration: N-N) was -0.511 and the MAPPIT interaction score ([7]; MAPPIT configuration: N-C) was -0.391. It also gave an MAPPIT interaction score ([7]; MAPPIT configuration: N-N) of 0.0427.

B6: Fem-1 (protein)
chain: MHAELYRTRKRWYESAWPGAGFWRGANDTLPVTNYITYPANFDQPDGQSLTPLTMAAMMGNVKFVKTLLSHYDVDLDRECNVIYDGMVVYGATALWVAAGMGHLQIVKMLVQAGAAINHNTKAQSSPLRAACYEGRLDIVEFLIDNGADVNATNLFNNNTLMIAAYKGHHLVVKTLLQNGSRANDQALCGATALHYAAESGHLDVVVALLDHGATLKKNELGITPALQAAERLHEDVLEAFIERPELMSLEEQITALELLGATYANDKIKYDVNKAYGYLLRAMQLRYSNPRGVIRKRVQPTVPAYDNWLETENLPELYAIKLNHHSIHMESLAIRERILGRNNPELPQAIIYRGAVMADQGRFYQCQVLWNYAIDLRMRNNVSVDRDLLRFAQLFAQILRVENHNLTLDHVLPVLAKCQQEIENNKFKIKEAKPNACPSLWQDQNNQNCITALYLIKIVTHLARRKKDQNIDEEHIQQLFLVVRKFIQNDTRLQDGQTLLHIAVNGVMPVDEFYTNEMCRFPCYATALVLVHCGASVVAVDSDRNTPLHILVTKVNTTQDRQAEMARILELFVEAGAHLDAVNAAGQTAATACKLPILANRLHAHQNAHTSLKCLAARSIATNRLNFKGLIPTQLEAFIQMHSVRKVLP
In the case of B6, the MAPPIT interaction score [8] is reported as 2.87 (active) and the MAPPIT interaction score [9] is reported as 0.0788.

B7: Deaf1 (protein)
chain: MEQVDSSTELHLNRKDLAALAEDVVKEEVILESSSHHHHHHHHQLDTKVRMVTSSSNDNSGSGGASGGTSGAGGGNGGGGVVSVPVSLPIGSMITGTTFNVITPDQLPPHFKPMLCVDNNGYLSGSTVSMGNDLKTIVIQQQQTQPGGGGGGANNAGTNTTATNTIGLNHDGSGSNNSHDSLATLEHAAGGASGVGGGGGGTGGGSSGWSENPSTQHNEVFQIRCKTTCAELYRSKLGSGGRGRCVKYKDKWHTPSEFEHVCGRGSSKDWKRSIKYGGKSLQSLIDEGTLTPHATNCSCTVCCDDEAGESASGPVRLFTPYKRRKRNQTDLDMESGPKRKRNTHHSNNNNSNTNNNNTSGSGANNCVDVTAAVAAATASVVDENNMFLSEENITSKDEPWAALNDSLDTSTELVDQSQMGNTYERETFVVNINDGSSIAVLDTSQSMKNIEHVYCTMVKATNDFKRMLNDMKQSFERRIEVLQKERDAAVSAMRVQVHADIDDPNISGSLHGNEIISAKKCANCNREALAECSLCRKTPYCSEFCQRKDWNAHQVECTRNPQTTTQQVMLLIDDQS
B7 gave an MAPPIT interaction score [10] of 0.95.

B8: RpLP2 (protein)
chain: MRYVAAYLLAVLGGKDSPANSDLEKILSSVGVEVDAERLTKVIKELAGKSIDDLIKEGREKLSSMPVGGGGAVAAADAAPAAAAGGDKKEAKKEEKKEESESEDDDMGFALFE
B8 showed an MAPPIT interaction score [11] of 2.1.
